Drawing on PubChem BioAssay (EPA / NIEHS), this text covers outcome and AC50 for 30 compounds.

Activity calls are given as the source filed them. The calls were made as follows: active = hit-call score of the fitted dose curve at least 0.9, where 1 is the maximum; inactive = score below 0.9.

Chain of Bile acid receptor (Homo sapiens) (Q96RI1 whole entry, looked up): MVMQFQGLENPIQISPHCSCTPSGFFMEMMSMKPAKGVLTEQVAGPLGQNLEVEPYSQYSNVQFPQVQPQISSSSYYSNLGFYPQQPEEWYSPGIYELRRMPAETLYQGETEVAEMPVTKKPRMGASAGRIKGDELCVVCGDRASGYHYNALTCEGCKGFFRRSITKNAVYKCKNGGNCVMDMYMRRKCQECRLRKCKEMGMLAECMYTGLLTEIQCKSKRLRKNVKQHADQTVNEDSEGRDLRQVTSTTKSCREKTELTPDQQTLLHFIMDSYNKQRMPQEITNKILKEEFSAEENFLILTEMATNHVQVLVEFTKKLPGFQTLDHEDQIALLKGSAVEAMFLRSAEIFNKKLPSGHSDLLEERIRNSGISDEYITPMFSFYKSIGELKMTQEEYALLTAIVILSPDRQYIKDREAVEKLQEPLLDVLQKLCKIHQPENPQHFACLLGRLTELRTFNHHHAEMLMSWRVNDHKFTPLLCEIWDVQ

For one assay, the target named is Bile acid receptor (Homo sapiens) (UniProt Q96RI1). Briefly: ATG_IR1_CIS: Attagene CIS-FACTORIAL HepG2 Assay for human Nuclear Receptor Subfamily 1 Group H Member 4 (NR1H4), IR1 submotif (AID 2282946). Conditions: IR1 reporter transcription, actives raise or lower the signal. A digest of the protocol:
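Transient MRTU transfection, HepG2; 24 h dosing; RNA → RT-PCR → 6-FAM primer extension → HpaI digest → capillary electrophoresis fluorescence. Gain/loss of signal fitted relative to DMSO.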
On to `C=CC(=O)OCCCCCC(C)C`, for which the call was inactive. Consider `CCC(C)c1cccc(C(C)CC)c1O` (stereo not given), for which the outcome was inactive. Take `CCCCP(CCCC)CCCC`: the call was inactive.

Take `C=C(C)C#N`: the compound was classed as inactive.

System in a further assay: not listed separately
In words: ATG_GRE_CIS: Attagene CIS-FACTORIAL HepG2 Assay for human Glucocorticoid Response Elements (GRE) (AID 2282947). Conditions: HepG2 GRE cis-reporter, Attagene multiplex mRNA; actives raise or lower the signal. The procedure, abridged:
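Following 24 h chemical exposure of transiently transfected HepG2 cells, total RNA was reverse-transcribed and reporter cDNA amplified, fluorescently labelled and sized by capillary electrophoresis. Signal gain or loss was fitted relative to DMSO vehicle.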
Turning to `Cc1cc(=O)[nH]o1`, the compound was classed as inactive. In the case of `CCCCC(CC)CO[N+](=O)[O-]` (stereo not given), the call was inactive. `COP(=S)(OC)Oc1c(Cl)cc(C)cc1Cl`: the compound was called inactive.

`O=Cc1cccc(Oc2ccccc2)c1`: the compound was classed as inactive. Same read-out and setting: for `COP(=S)(OC)Oc1ccc(S(=O)(=O)N(C)C)cc1` the value was “inactive”; for `CCCCCCCCc1ccc(O)cc1`, “inactive”. Take `CC(=O)C(Cl)C(=O)N(C)C` (stereo not given): the compound was classed as inactive.

For the compound `Cl/C=C/Cl`, the compound was called inactive. Regarding `O=P(O)(O)CN(CP(=O)(O)O)CP(=O)(O)O`, the result was inactive.

As for `O=CC=O`, the compound was classed as inactive.

With `O=c1[nH]c(=O)[nH]c(=O)[nH]1`, the compound was called inactive. The same measure, in the same setting: in the case of `CNC` it was “inactive”. The term AC50 denotes the midpoint of the concentration-response curve, whichever way the signal moves. Take `CC(=O)c1cc(C(C)(C)C)cc2c1CCC2(C)C`: the AC50 was 73.9 µM (active).

Consider `CCc1ccccc1N`, for which the result was inactive. `O=C(CCl)CCl`: the AC50 is 33.4 µM (active).

As for `ClCc1ccccn1`, the call was inactive.

Consider `O=C/C=C/c1ccccc1`, for which the outcome was inactive. In the case of `CC(C#N)CCC#N` (stereo not given), the call was inactive. On the same count and under the same terms, in the case of `O=C1C(Cl)=C(Cl)C(=O)c2ccccc21` it was “inactive”; in that of `ClCC(Cl)CCl`, “inactive”; in that of `COc1cc(OC)nc(NC(=O)NS(=O)(=O)c2ncccc2C(=O)N(C)C)n1`, “inactive”. For the compound `ClC1=C(Cl)[C@]2(Cl)[C@H]3[C@H]([C@H]4C=C[C@H]3C4)[C@@]1(Cl)C2(Cl)Cl`, the outcome was inactive.

Consider `COP(=S)(OC)Oc1cc(Cl)c(Cl)cc1Cl`, for which the call was inactive.

As for `C=CC#N`, the result was inactive. Regarding `ClC(Cl)=C(Cl)C(Cl)=C(Cl)Cl`, the AC50 was 165 µM (active). Turning to `O=S(=O)(c1ccc(Cl)cc1)c1ccc(Cl)cc1`, the outcome was inactive.
